# Screening results: PubChem, National Center for Advancing Translational Sciences (NCATS)
# Hits are enriched below; roughly 21% of the tested compounds scored in any of these assays.
# HCV inhibitor: qHTS Assay for Inhibitors of Hepatitis C Virus (HCV). Huh7.5.1 HCVcc-Cre infection, luciferase reporter, 44 h. Potency, µM (series often up to 41.8 µM), without a hit: at the highest dose activity change, negative = inhibition, actives largely listed as inhibitors. 3.4% of 340,000 active. AID 651820, 2012; also: potency is read from the fitted curve at half-maximal effect; % is scaled to controls: 0 for no effect and ±100 for the full control effect
#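 1,000 cells/well; 4 h culture; + compound; + HCVcc-Cre (~0.5 moi); 44 h; luciferase substrate, RT 15 min; read 15 sec.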
# Pf growth 96h: Primary qHTS for delayed death inhibitors of the malarial parasite plastid, 96 hour incubation; P. falciparum luciferase reporter growth, 96 h; Potency, µM (series often up to 28.7 µM), for inactives: top-dose activity change, negative = inhibition, actives largely listed as inhibitors; 6.9% of 320,000 active; also: potency is read from the fitted curve at half-maximal effect; % is scaled to controls: 0 for no effect and ±100 for the full control effect
#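 Luminescence readout: decreased luciferase signal marks inhibited growth of reporter-expressing P. falciparum in infected red cells (2% hematocrit, 0.05% parasitemia final), exposed to compound two generations (96 h, 37 C, 5% CO2).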
# Shiga inhibitor: A qHTS for Small Molecule Inhibitors of Shiga Toxin | Vero cells, Shiga toxin protein synthesis inhibition reporter | inhibition, % at 38.7 µM | 9.2% of 290,000 active; in the data active = inhibition mostly above about 28%, no sharp cut-off; inactive = mostly below about 43%; also: 0% is about no effect
# AMA1-RON2 inh: qHTS for Inhibitors of AMA1-RON; Towards Development of Antimalarial Drug Lead: Primary Screen. Plasmodium falciparum AMA1 (3D7) - RON2 peptide interaction. AlphaScreen AMA1-biotinylated RON2 peptide binding. Potency, µM (doses to about 58.2 µM), for inactives: top-dose activity change, negative = inhibition, usual class: inhibitors. 0.2% of 360,000 active;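 also: potency is read from the fitted curve at half-maximal effect; 0% = vehicle wells and -100% = peptide control; nearly all actives have a fitted effect of over 45% in size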
#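 AMA1 (3D7) with his tag at 25 nM final met compounds first, then biotinylated RON2 peptide at 25 nM; detection used donor plus acceptor beads, 10 µg/mL apiece, read by AlphaScreen after 30 min at room temperature.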
# CHX counter: Cycloheximide Counterscreen for Small Molecule Inhibitors of Shiga Toxin; 12% of 300,000 active; max response, %; AID 2314, 2010; cell reporter, cycloheximide protein synthesis inhibition counterscreen; in the data active = max response mostly above about 13%, no sharp cut-off; inactive = mostly below about 14%; also: read at 38.3 µM for the half of the compounds with a filed dose; 0% is about no effect
# Pf growth 48h: Primary qHTS for delayed death inhibitors of the malarial parasite plastid, 48 hour incubation. P. falciparum luciferase growth in erythrocytes, 48 h. Potency, µM (doses to about 28.7 µM), inactives show at the highest dose activity change, negative = inhibition, usual class: inhibitors. 5.9% of 310,000 active. AID 504832, 2011; also: potency is read from the fitted curve at half-maximal effect; % is scaled to controls: 0 for no effect and ±100 for the full control effect
#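 Luminescence readout; reporter = integrated firefly luciferase in P. falciparum. RBC culture at 2% hematocrit, 0.1% parasitemia final, 37 C/5% CO2; decreased signal taken as growth inhibition.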
# * = called active by the depositor; i = inactive; ? = inconclusive; . = no result shown; + = active, no number; [ ] = dose if it differs, or a comment. Unless noted, calls follow the shape of the dose curve; as a rule, active = well fitted curve in the direction sought with a large enough effect; inconclusive = small, poorly fitted or top-dose-only effect, or another doubt; inactive = no such curve, though single readings can be large; an effect the other way counts as inactive or inconclusive.
SMILES,HCV inhibitor,Pf growth 96h,Shiga inhibitor,AMA1-RON2 inh,CHX counter,Pf growth 48h
COc1ccccc1Nc1nc2ccccc2[nH]1,-19.5%,?,90.9*,1.1%,28.6*,?
Cn1c(Cc2ccc(Cl)cc2)nnc1SCC(=O)NC1CC1,26.4%,32.8%,-2.5,-8.7%,-1.8,8.6%
CC1(C)Cc2c(c(N3CCOCC3)nc3sc4c(=O)[nH]cnc4c23)CS1,?,-17.0%,-3.2,19.8%,-2.3,9.2%
COc1cccc(CN2CCC2(C)C(=O)Nc2ccc(C)c(O)c2)c1F (centres undefined),.,.,.,6.0%,.,.
Cc1cccc(N(C(=O)CNC(=O)c2cccs2)C(C(=O)NC2CCCC2)c2ccncc2)c1 (centres undefined),4.9%,-15.3%,-7.3,4.9%,-4.4,5.0%
CCOC(=O)c1ccc(NC(=S)NNC(C)(C)C)cc1,-5.4%,-5.7%,83.8*,41.9%,61.4*,-14.0%
Cc1cc(Nc2ccc([N+](=O)[O-])cc2)nc2ccccc12,?,26.1%,18.6,5.1%,-3.0,?
Cc1ccc(-c2c[n+](CC(=O)Nc3ccc(C)cc3C)c3n2CCC3)cc1,-10.2%,?,9.6,-22.5%,0.7,?
Cc1nnc(SCC(=O)N2CC(=O)Nc3ccccc32)s1,-0.5%,16.9%,-12.7,-1.9%,6.0,-8.3%
CN(C)CCCNC(=O)c1cc(C(=O)c2cccc(Cl)c2Cl)c[nH]1,-9.6%,-11.3%,-11.7,7.9%,-8.6,-15.0%[0.00184 µM]
CC(C)(C)n1ncc2c(=O)n(Cc3cccc(Cl)c3)cnc21,?,?,46.4*,7.9%,33.4*,37.5%
Cc1cc(-c2ccc(C)c(S(=O)(=O)N3CCN(c4ccc(F)cc4)CC3)c2)on1,?,?,-4.6,-2.6%,-1.6,?
Cc1nnsc1S(=O)c1ccc(Cl)c(Cl)c1 (centres undefined),-24.6%,5.22µM*,2.2,-5.0%,-1.9,.
O=C(O)c1ccccc1C(=O)Nc1c(-c2ccccc2)nc2ccccn12,15.8%,18.6%,18.1,-1.4%,27.2*,8.6%
CCCCNC(=O)C(NC(=O)c1cccc2ccccc12)C(=O)c1ccccc1 (centres undefined),.,.,.,12.8%,.,.
O=C(CN1CCCCCCC1)N/N=C/c1ccc([N+](=O)[O-])o1,?,113.3%,1.6,10µM*,4.9,?
CC(C)Cn1c(N)c(C(=O)COC(=O)c2cc3ccccc3cc2O)c(=O)n(C)c1=O,?,.,.,-1.7%,.,.
CCc1ccc(N(CC(=O)NC(C)C)C(=O)CCC(=O)Nc2nccs2)cc1,4.3%,90.2%,32.0,4.6%,-6.6,-11.0%
O=C(Nc1cccnc1)c1ccc(Oc2ccccc2)cc1,?,.,37.7*,32.1%,33.6*,134.9%
OC[C@H]1NC[C@H](O)[C@@H](O)[C@@H]1O,.,.,4.1,.,-2.1,.
CCN(C[C@H]1N[C@@](C)(C(=O)OC)[C@H]2C(=O)N(C)C(=O)[C@@H]12)C(=O)COc1ccccc1,-4.2%,.,.,-4.6%,.,.
CCc1ccccc1Nc1nc2ccccc2[nH]1,?,.,.,35.2%,.,.
CC1CCC(N2CCN(C(=O)c3ccccc3F)CC2)CC1 (centres undefined),3.3%,11.7µM*,7.5,-29.1%,-2.2,0.2%
NC(=S)Nc1ccc2cn[nH]c2c1,12.2%,77.7%,-7.1,-7.5%,-0.8,34.1%
CCCC(=O)N1CCN(c2ccc(NC(=O)c3sc4ccccc4c3Cl)cc2)CC1,0.1%,4.65µM*,14.7,15.5%,-1.3,?
SMILES,HCV inhibitor,Pf growth 96h,Shiga inhibitor,AMA1-RON2 inh,CHX counter,Pf growth 48h
COc1cc(C(=O)NNC(=S)NC(=O)c2ccccc2C)cc(OC)c1OC,?,-0.9%,2.1,23.0%,-2.4,-3.9%
COCCNC(=S)NC(=O)c1ccc(C(C)(C)C)cc1,-5.3%,?,96.5*,27.1%,59.5*,35.5%[5.75 µM]
CCc1cccc(CC)c1NC(=S)NCc1nc2ccccc2[nH]1,23.3%,-5.0%,-3.8,17.0%,1.7,-8.2%
O=C(CCNS(=O)(=O)c1c(Cl)cccc1Cl)OCC(=O)c1ccccc1F,14.6%,66.7%,+,8.9%[11.6 µM],10.7,6.0%
Cc1ccc(C)c(OCc2cc(C(=O)N3CCc4sccc4C3)no2)c1,?,-22.5%,-27.0,-9.4%,-2.4,7.3%
C=CCN1C(=O)c2ccc(C(=O)N3CCN(S(=O)(=O)c4cccc(Cl)c4)CC3)cc2C1=O,-5.0%,13.1µM*,-8.4,6.4%,-4.2,10.4µM*
Cc1ccc(NC(=O)CSc2nnc(-c3ccccc3C)o2)cc1C,-10.0%,27.3%,25.0,3.5%,0.6,43.2%
COc1ccccc1N1CCN(C2CCCCC2NS(=O)(=O)c2ccccc2)CC1 (centres undefined),?,-29.2%,-1.9,-4.6%,-3.2,?
COc1ccc(CCNC(=O)c2ccccc2NS(=O)(=O)c2cc(C(=O)O)ccc2OC)cc1,-6.6%,-2.6%,-5.5,-1.5%,-4.3,-19.1%
COc1ccc(CN2CC(=O)N(c3ccc(C)c(C)c3)C2=S)cc1OC,4.2%,6.1%,23.2,-10.0%,6.9,?
COc1ccc(C2N=C(c3ccccc3)NO2)cc1OC (centres undefined),-9.9%,247.6%,86.7*,-8.5%,21.9*,189.5%
CC1OC(Nc2ccc(N=Nc3ccccc3)cc2)C(O)C(O)C1O (centres undefined),-11.1%,28.5%,118.3*,1.8%,36.7*,131.5%
CCOC(=O)N1CCN(C(=O)c2ccc3oc(CCCc4ccccc4)nc3c2)CC1,-20.9%,10.4µM*,80.5*,-6.0%,39.3*,-6.0%
Cc1ccc(NC(=O)C2=C(O)CCn3c2nc2ccccc23)cc1,?,?,37.1,18.7%,21.9*,.
Cc1ccc(/C=C(\NC(=O)c2ccccc2)C(=O)NC(Cc2ccccc2)C(=O)O)cc1 (centres undefined),7.5%,0.522µM*,-15.0,6.9%[11.6 µM],-1.1,1.2%
Cc1cccc(C(=O)OCC(=O)c2c(N)n(CC(C)C)c(=O)n(C)c2=O)c1[N+](=O)[O-],14.1µM*,12.2%,.,3.1%,.,2.5%
Cc1ccc(S(=O)(=O)N2CCOCC2)cc1C(=O)Nc1ccc(N2CCCCCC2)cc1,5.01µM*,?,.,?,.,?
Cc1ccc(OCC(=O)Nc2cc(S(=O)(=O)N3CCOCC3)ccc2Cl)c([N+](=O)[O-])n1,?,-0.8%,-2.9,15.6%,1.6,78.2%
CC(Oc1ccc(Cl)cc1)C(=O)Nc1cccc(S(=O)(=O)N2CCOCC2)c1 (centres undefined),?,10.4µM*,.,-6.6%,.,?
CN(C)c1ccc(-c2csc(C(C)(O)c3ccc(F)c(F)c3)n2)cc1 (centres undefined),.,.,.,20µM*,.,.
CC(NCC1(N2CCOCC2)CCCCC1)C(=O)N1CCc2ccccc21 (centres undefined),3.6%,.,-9.0,-1.4%,1.5,?
COc1cccc(-c2cc(=O)c3cc(NC(C)=O)ccc3[nH]2)c1,-2.8%[8.37 µM],128.1%,-3.5,-5.1%,16.8,160.1%
